For some of these results: Measured potencies and affinities stand elsewhere.

Common to all, as to parameters: scale not given: direction of the effect not stated beside the values
The target of experiment [1] is Protein translocase subunit SecA (Escherichia coli (strain K12)) (UniProt P10408). The experiment can be described thus: Assay to Identify E. coli SecA ATPase Inhibitors. Type of experiment: functional. As to conditions: 30 µM.
For experiment [2], the target named is T1, Ubiquitin-activating enzyme e1, putative (Leishmania donovani (strain BPK282A1)) (UniProt E9BSI1).
T1 sequence (whole entry): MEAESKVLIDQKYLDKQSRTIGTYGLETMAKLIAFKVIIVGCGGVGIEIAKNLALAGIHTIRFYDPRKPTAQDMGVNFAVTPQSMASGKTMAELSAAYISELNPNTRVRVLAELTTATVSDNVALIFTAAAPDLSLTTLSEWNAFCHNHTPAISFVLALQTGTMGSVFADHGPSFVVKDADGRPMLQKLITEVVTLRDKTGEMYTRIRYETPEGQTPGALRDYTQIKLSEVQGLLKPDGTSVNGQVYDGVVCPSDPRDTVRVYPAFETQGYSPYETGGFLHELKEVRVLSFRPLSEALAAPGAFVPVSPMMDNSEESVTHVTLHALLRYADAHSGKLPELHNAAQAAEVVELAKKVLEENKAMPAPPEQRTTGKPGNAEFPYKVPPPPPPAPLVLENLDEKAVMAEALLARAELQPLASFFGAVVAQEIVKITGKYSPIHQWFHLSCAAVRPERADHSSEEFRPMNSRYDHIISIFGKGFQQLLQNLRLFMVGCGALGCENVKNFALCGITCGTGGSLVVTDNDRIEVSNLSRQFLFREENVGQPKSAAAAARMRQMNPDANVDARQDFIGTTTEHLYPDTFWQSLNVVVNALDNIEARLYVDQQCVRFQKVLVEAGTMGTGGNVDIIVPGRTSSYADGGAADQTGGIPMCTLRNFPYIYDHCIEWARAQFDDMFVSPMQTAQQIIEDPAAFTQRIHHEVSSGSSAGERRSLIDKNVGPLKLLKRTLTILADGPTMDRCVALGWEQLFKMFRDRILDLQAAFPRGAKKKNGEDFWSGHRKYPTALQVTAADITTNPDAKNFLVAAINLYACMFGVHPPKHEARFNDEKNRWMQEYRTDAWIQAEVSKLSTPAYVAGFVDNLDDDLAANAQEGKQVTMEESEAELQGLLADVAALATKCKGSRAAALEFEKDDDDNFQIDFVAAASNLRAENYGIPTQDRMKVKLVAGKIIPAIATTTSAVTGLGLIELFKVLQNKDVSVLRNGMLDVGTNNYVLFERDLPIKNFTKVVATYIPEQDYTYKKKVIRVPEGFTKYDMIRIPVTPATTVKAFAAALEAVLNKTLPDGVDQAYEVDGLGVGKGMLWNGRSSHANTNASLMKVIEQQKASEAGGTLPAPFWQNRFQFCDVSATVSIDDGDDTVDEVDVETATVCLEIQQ
The experiment can be described thus: Leishmania donovani Ubiquitin Activating Enzyme (LdE1). Format: functional. As to conditions: 30 µM.

In experiment [3] the target is AMP-activated protein kinase, AMPK (Homo sapiens) (UniProt P54646+O43741+P54619+Q9UGJ0+Q9Y478+Q13131+Q9UGI9). In words: AMP-dependent Kinase enzyme assay. An in vitro enzyme assay that detects ADP turnover that is directly proportional to AMPK activity. This uses naive AMPK that is activated during the assay with MK-8722. Type of experiment: functional. As to conditions: 30 µM.

Experiment [4] concerns the target Sialic acid-binding Ig-like lectin 9 (Homo sapiens) (UniProt Q9Y336). The experiment can be described thus: Hs-Siglec9 ALPHAscreen SOP 20170721. As to conditions: 10 µM. On the technique in general: Alpha assays give light when donor and acceptor beads are brought close together.
The test system of a further experiment is Trypanosoma cruzi. In words: Trypanosoma cruzi phosphomannomutase and mannose-1-phosphate guanylyltransferase assay. As to conditions: 10 µM. Format: functional.
Experiment [5] has as its target T2, Arginase-2, mitochondrial (Homo sapiens) (UniProt P78540).
T2 sequence (whole entry): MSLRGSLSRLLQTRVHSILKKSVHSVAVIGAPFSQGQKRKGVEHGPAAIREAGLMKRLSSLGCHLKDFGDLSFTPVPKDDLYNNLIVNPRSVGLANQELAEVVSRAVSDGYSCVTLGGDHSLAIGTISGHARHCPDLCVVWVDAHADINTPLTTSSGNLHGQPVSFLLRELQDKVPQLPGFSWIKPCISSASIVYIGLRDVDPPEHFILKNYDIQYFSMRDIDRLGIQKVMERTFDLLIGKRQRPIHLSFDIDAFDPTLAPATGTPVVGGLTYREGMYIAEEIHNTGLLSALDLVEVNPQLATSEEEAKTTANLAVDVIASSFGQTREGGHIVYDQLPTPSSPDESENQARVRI
In words: in vitro enzyme assay to detect the production of urea directly proportional to the activity of Arginase II. Further: in the data most compounds retested in dose-response had high values. Format: functional. As to conditions: 33.3 µM.

Experiment [6] addresses T3, Proteasome subunit beta (Trypanosoma cruzi) (UniProt O96673).
T3 sequence (whole entry): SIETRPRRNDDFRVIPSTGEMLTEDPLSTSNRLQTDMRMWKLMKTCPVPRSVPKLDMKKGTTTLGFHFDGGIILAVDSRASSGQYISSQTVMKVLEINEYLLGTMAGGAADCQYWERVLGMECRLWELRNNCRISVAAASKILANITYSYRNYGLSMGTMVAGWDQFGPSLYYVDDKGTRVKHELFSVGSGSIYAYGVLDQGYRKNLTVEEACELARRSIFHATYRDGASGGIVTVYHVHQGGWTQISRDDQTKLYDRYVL
In words: Trypanosoma cruzi proteasome chymotrypsin-like activity (TcProtChymo) assay. Further: in the data most compounds retested in dose-response had high values. Format: functional. As to conditions: 9.37 µM.

The species entered for a further experiment is Homo sapiens. The experiment can be described thus: To identify inhibition of the IFN signalling (Jak-Stat) pathway via expression of an eGFP reporter gene under the control of an IFN-stimulated response element (ISRE) containing MxA promoter. Type of experiment: functional. As to conditions: 30 µM. For orientation: Reporter assays use an easily measured gene product as a stand-in for the process of interest.

Experiment [7] deals with T4, Tyrosyl-tRNA synthetase, putative (Trypanosoma cruzi (strain CL Brener)) (UniProt Q4DSP6).
T4 sequence (whole entry): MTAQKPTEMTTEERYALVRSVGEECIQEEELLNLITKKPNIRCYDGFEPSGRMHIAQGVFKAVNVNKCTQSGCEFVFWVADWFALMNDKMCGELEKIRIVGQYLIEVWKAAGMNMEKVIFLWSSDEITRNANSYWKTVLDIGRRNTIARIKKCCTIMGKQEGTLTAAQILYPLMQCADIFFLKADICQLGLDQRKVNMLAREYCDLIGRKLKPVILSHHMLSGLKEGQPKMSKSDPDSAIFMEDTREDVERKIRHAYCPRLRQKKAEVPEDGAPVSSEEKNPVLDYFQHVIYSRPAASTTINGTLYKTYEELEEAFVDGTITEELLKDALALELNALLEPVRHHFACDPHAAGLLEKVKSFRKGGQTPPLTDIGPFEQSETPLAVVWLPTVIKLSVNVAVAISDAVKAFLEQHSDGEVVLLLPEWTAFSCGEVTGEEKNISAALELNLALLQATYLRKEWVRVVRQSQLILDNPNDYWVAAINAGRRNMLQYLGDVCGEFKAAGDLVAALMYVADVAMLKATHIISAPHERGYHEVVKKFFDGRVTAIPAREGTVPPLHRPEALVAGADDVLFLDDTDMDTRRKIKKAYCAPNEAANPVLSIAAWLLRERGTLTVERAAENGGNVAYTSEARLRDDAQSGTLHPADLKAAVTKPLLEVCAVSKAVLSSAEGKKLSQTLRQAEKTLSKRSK
In words: Trypanosoma cruzi tyrosyl tRNA synthetase (TcYRS) _High Tyrosine SOP. Further: in the data most compounds retested in dose-response had high values. As to conditions: 30 µM. Type of experiment: functional.

Experiment [8] concerns the target T4, Tyrosyl-tRNA synthetase, putative (Trypanosoma cruzi (strain CL Brener)). The experiment can be described thus: Trypanosoma cruzi tyrosyl tRNA synthetase (TcYRS) SOP. Type of experiment: functional. As to conditions: 30 µM.
Experiment [9] addresses Chromo domain-containing protein 1 (Saccharomyces cerevisiae (strain ATCC 204508 / S288c) (Baker's yeast)) (UniProt P32657). The experiment can be described thus: ScCHD-1 Enzyme Inhibition Assay. Further: in the data most compounds retested in dose-response had high values. Format: functional. As to conditions: 30 µM.

Chain of Protein translocase subunit SecA (Escherichia coli (strain K12)) (P10408 whole entry): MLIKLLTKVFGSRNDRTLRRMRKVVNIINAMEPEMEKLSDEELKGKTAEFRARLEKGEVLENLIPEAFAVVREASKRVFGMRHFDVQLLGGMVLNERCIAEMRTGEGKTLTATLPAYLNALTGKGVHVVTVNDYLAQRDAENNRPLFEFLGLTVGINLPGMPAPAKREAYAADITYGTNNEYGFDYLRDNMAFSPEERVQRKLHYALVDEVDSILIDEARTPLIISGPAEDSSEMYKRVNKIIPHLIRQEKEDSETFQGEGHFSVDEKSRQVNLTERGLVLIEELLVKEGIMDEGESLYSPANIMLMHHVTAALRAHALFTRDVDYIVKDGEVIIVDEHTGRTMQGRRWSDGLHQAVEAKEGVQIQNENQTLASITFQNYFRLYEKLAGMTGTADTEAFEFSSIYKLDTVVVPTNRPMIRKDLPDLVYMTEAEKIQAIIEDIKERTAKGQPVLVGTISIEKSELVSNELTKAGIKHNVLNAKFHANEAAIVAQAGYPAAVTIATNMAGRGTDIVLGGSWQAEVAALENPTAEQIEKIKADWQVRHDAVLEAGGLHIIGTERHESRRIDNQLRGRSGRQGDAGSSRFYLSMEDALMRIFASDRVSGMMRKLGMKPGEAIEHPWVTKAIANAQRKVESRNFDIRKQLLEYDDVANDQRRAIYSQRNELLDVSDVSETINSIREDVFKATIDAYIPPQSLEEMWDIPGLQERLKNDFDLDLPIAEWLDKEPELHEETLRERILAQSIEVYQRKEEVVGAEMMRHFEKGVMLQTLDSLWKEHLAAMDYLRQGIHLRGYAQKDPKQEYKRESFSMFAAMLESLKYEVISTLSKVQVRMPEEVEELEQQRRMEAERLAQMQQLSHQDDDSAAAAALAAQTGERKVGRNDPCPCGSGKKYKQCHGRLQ
Chain of Sialic acid-binding Ig-like lectin 9 (Homo sapiens) (Q9Y336 whole entry): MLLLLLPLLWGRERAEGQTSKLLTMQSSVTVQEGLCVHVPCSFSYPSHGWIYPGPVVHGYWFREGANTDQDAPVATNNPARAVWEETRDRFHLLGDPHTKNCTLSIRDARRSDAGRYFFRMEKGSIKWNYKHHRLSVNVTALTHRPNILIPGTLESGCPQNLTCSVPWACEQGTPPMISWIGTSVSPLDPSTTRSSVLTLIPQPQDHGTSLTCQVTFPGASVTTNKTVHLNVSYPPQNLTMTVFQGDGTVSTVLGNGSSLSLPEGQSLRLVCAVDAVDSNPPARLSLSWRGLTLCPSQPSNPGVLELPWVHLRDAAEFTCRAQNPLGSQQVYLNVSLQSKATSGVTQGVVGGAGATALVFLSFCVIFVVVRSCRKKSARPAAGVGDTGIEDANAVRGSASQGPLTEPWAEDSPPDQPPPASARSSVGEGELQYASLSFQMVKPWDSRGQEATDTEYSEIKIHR
Chain of Chromo domain-containing protein 1 (Saccharomyces cerevisiae (strain ATCC 204508 / S288c) (Baker's yeast)) (P32657 whole entry, the tested form may be a part): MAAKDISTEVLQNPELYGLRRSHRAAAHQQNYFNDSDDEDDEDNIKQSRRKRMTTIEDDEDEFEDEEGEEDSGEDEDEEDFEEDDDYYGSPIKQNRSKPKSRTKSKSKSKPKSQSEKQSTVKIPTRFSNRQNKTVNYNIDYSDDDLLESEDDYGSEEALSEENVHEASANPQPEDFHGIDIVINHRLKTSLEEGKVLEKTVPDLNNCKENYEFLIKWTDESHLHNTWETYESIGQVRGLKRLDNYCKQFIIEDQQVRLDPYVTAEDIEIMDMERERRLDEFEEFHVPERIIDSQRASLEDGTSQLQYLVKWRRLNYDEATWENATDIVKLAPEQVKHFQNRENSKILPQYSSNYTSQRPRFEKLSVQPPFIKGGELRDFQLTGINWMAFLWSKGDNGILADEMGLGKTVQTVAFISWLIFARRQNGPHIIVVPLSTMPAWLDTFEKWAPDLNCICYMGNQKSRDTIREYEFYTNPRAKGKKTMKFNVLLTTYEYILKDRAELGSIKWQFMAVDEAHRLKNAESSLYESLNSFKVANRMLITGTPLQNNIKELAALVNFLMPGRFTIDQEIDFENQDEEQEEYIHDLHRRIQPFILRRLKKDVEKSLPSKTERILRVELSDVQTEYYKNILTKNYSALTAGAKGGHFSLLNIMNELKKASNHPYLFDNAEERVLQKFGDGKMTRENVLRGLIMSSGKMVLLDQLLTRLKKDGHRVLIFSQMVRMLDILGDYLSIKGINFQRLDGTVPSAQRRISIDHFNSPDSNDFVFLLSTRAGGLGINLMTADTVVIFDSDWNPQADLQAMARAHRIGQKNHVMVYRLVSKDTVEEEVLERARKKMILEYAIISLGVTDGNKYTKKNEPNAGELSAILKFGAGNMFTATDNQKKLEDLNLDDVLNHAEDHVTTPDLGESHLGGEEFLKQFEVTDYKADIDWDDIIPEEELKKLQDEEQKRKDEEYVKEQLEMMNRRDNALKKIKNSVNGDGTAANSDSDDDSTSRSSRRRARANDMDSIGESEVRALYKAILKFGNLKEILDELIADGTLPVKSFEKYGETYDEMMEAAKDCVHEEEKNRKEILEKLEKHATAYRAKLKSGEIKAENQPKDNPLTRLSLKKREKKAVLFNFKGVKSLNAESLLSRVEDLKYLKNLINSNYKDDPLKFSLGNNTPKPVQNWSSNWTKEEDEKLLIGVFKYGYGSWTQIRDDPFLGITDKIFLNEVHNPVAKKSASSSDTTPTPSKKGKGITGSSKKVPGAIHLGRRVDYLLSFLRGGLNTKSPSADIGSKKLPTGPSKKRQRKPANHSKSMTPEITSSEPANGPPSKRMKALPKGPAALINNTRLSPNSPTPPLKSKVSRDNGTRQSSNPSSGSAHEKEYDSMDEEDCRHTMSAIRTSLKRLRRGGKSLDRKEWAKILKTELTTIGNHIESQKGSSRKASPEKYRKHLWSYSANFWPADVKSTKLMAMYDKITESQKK

Consider `CCc1ncc2c(n1)CN(Cc1nc(C)c(C)o1)CC2`, for which the Percent Effect is -3.48% in [1]; 2.74% in experiment [2]; -53% in experiment [3]; -5.63% in experiment [4]; -1.76% in the experiment on Trypanosoma cruzi; 6.82% in [5]. For the same molecule, the Percent Effect in experiment [6] is 9.94%; in the experiment listed under Homo sapiens, 10.1%; in experiment [7], 5.38%; in experiment [8], 10%; in experiment [9], -5.18%.

`CN(CCCc1cnn(C)c1)C(=O)C1COc2ccccc2C1` (stereo unspecified): the Percent Effect in experiment [1] is 0.742%; in experiment [2], 8.22%; in experiment [3], 1.84%; in [4], -1.88%; in the experiment with Trypanosoma cruzi, -1.37%; in experiment [5], 2.27%. In addition, the Percent Effect in experiment [6] is 20.6%; in the experiment listed under Homo sapiens, 9.33%; in experiment [7], 2.15%; in [8], 17.5%; in [9], -14.2%.

As to `CCS(=O)(=O)N1CCC(c2nnc(Cn3cccn3)n2C2CC2)CC1`, the Percent Effect in experiment [1] is -4.32%; in [2], 1.39%; in experiment [3], -35.4%; in [4], -1%; in the experiment on Trypanosoma cruzi, 2.23%; in experiment [5], 3.97%. For the same molecule, the Percent Effect in experiment [6] was 2.1%; in the experiment filed under Homo sapiens it was -11.4%; in experiment [7] it was 2.1%; in [8] it was 7.69%; in experiment [9], -2.3%.

On to `CCc1ncnc2c1CCN(C(=O)Cc1ccccn1)CC2`, for which the Percent Effect in [1] is -1.33%; in experiment [2], 4%; in [3], -1.05%; in [4], 1.52%; in the experiment with Trypanosoma cruzi, -0.786%; in [5], -9.33%. In addition, the Percent Effect is 11.8% in [6]; 12.9% in the experiment filed under Homo sapiens; 1.06% in experiment [7]; -5.13% in experiment [8]; -2.69% in experiment [9].

For the molecule `CNC(=O)CC1CCN(Cc2nc(-c3cccc(Cl)c3)oc2C)CC1`, the Percent Effect was -1.83% in [1]; 8.11% in experiment [2]; -6.08% in experiment [3]; 19.1% in experiment [4]; 4.05% in the experiment with Trypanosoma cruzi; 0% in [5]. The Percent Effect in experiment [6] is 20.2%; in the experiment filed under Homo sapiens, 4.01%; in experiment [7] it was 5.82%; in experiment [8], 9.76%; in [9] it was -2.39%.

For the molecule `CCc1cnc(CN(C)C2CCN(CCc3cccs3)C2)o1` (stereo unspecified), the Percent Effect in experiment [1] is -4.76%; in experiment [2], 15.8%; in [3] it was -3.51%; in [4], -0.997%; with Trypanosoma cruzi it was -2.89%; in experiment [5], -5.4%. The Percent Effect in [6] is 12.3%; in the experiment filed under Homo sapiens it was 2.05%; in [7], 10.3%; in [8] it was 18.5%; in experiment [9], -5.25%.

Consider `O=C(c1ccc[nH]1)N1CCN(CC2CCOc3ccccc3C2)CC1` (stereo unspecified), for which the Percent Effect in [1] is -7.81%; in [2], 1.39%; in experiment [3] it was -3.67%; in [4] it was 14.8%; in the experiment with Trypanosoma cruzi, 1.07%; in experiment [5], -1.77%. Besides, the Percent Effect is 4.04% in experiment [6]; -2.27% in the experiment listed under Homo sapiens; 3.16% in experiment [7]; -7.69% in experiment [8]; -1% in experiment [9].

On to `COc1cc(CNC(=O)NCc2c(C)cc(C)[nH]c2=O)ccc1C`, for which the Percent Effect in experiment [1] is -6.17%; in experiment [2] it was 7.89%; in experiment [3], -0.139%; in experiment [4], 4.36%; in the experiment with Trypanosoma cruzi, 5.64%; in [5] it was 1.15%. Moreover, the Percent Effect is 11.9% in experiment [6]; 6.94% in the experiment listed under Homo sapiens; 2.45% in [7]; 12.2% in experiment [8]; -9.57% in [9].

As for `CC(C)c1ncc2c(n1)CN(Cc1nc(-c3cccs3)no1)CC2`, the Percent Effect in experiment [1] is -1.45%; in experiment [2], -10.8%; in [3], -21.1%; in experiment [4], -6.68%; in the experiment with Trypanosoma cruzi, -3.99%; in experiment [5], 2.4%. Also, the Percent Effect is 2.33% in experiment [6]; 19.6% in the experiment listed under Homo sapiens; 13.9% in experiment [7]; 13.4% in experiment [8]; 8.9% in experiment [9].

As to `CCC(CC)c1cc(C(=O)N2CCCC(n3cncn3)C2)on1` (stereo unspecified), the Percent Effect in [1] was -2.21%; in experiment [2] it was -1.39%; in [3], -4.63%; in experiment [4], 9.13%; in the experiment on Trypanosoma cruzi it was 3.6%; in experiment [5], 22.5%. Also, the Percent Effect in experiment [6] was 11.9%; in the experiment listed under Homo sapiens it was -8.85%; in experiment [7], 1.05%; in [8], 5.13%; in experiment [9], 0.586%.

Take `CCS(=O)(=O)CCN1CCCC1c1noc(C2CC2)n1` (stereo unspecified): the Percent Effect in experiment [1] was -0.786%; in experiment [2], 20.2%; in [3], -7.83%; in experiment [4] it was -3.74%; with Trypanosoma cruzi it was -4.44%; in experiment [5] it was 0%. In addition, the Percent Effect in experiment [6] is 6.63%; in the experiment listed under Homo sapiens it was 38.5%; in experiment [7], -0.493%; in experiment [8], -34.2%; in experiment [9], -7.2%.

Source of the values: ChEMBL document CHEMBL3988442, “University of Dundee, Small-Polar-MMV Screening Library” (2021).
